# Screens: PubChem BioAssay, National Center for Advancing Translational Sciences (NCATS)
# Compounds with a hit are over-represented: about 6.1% of the library has one in this group of screens.
# DRD3 antagonist – qHTS of D3 Dopamine Receptor Antagonist: qHTS. D(3) dopamine receptor (Homo sapiens), P35462. D3R cells, DiscoveRx beta-arrestin luminescence, antagonist mode; hits give low values. max response, negative = inhibition, %. 2.5% of 360,000 active; in the data active means max response below about -50%; inconclusive means no clear call, values can overlap the other calls; further: on the % scale 0 is the no-effect control and ±100 the full control effect
# Target sequence (P35462 whole entry, looked up): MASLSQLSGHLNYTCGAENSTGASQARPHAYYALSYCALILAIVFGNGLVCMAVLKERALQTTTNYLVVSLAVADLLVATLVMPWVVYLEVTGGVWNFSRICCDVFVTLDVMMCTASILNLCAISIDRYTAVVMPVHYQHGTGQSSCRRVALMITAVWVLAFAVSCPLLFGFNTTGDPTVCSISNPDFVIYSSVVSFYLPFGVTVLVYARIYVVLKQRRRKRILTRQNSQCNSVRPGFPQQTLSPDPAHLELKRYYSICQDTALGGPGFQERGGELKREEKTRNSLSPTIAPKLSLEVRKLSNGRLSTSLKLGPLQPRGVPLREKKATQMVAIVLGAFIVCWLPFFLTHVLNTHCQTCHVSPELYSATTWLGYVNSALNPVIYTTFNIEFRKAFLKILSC
#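 Cells plated overnight at 1500 cells/well, then exposed to library compounds with dopamine controls for 90 minutes at 37 degrees C. DiscoveRx reagent added for 30–60 minutes at room temperature; luminescence read, quantitative HTS format.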
# D1 ag – Allosteric Agonists of the Human D1 Dopamine Receptor: qHTS | D(1A) dopamine receptor (Homo sapiens), P21728 | HEK293 T-REx D1 cells, calcium flux, agonist mode | activation, % at 2 µM | 1% of 360,000 active; in the data active means activation above about 30%; further: 0% is about no effect
#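 Tetracycline-induced HEK293 TREx D1 cells, force-coupled to calcium signalling, were dye-loaded with a no-wash calcium kit. Compound was pin-added after a 10 s baseline. Fluorescence was read kinetically at 1 cycle/s for 180 s, with calcium rises flagged as agonism.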
# D1 antagonist – Antagonist of Human D 1 Dopamine Receptor: qHTS. D(1A) dopamine receptor (Homo sapiens), P21728. HEK293 TREx D1 cells, calcium flux, dopamine EC80; hits give low values. activity change, negative = inhibition, % at 10 µM. 3.2% of 360,000 active. AID 504652, 2011; in the data active means activity change below about -30%; further: on the % scale 0 is the no-effect control and ±100 the full control effect
#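 Allosteric or orthosteric antagonism assessed as attenuation of the calcium response to EC80 dopamine, added 180 s after compound, in induced HEK293 Trex D1 cells loaded with no-wash calcium dye.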
# D1 PAM – Potentiators of Human D1 Dopamine Receptor: qHTS; D(1A) dopamine receptor (Homo sapiens), P21728; HEK293 TREx D1 cells, calcium flux, dopamine EC20 potentiation; potentiation, % at 10 µM; 0.036% of 360,000 active; AID 504651, 2011; in the data active means potentiation above about 30%; further: 0% is about no effect
# D3 ag – qHTS of D3 Dopamine Receptor Agonist: qHTS; 0.58% of 410,000 active; max activation, %; D3R DiscoveRx beta-arrestin cells, luminescence, 90 min; AID 652048, 2013; in the data active means max activation above about 30%; further: 0% is about no effect
#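 Agonist-mode cell screen: cells plated at 1500/well and incubated overnight at 37 °C, then exposed to library compounds for 90 min at 37 °C. Detection reagent was added for 30–60 min at room temperature, and luminescence was read.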
# The depositor's hits bear a star; ? = inconclusive; nt = no result given; ! = not active in a repeat.
SMILES,DRD3 antagonist,D1 ag,D1 antagonist,D1 PAM,D3 ag
C(=C\c1ccccc1)/CN1CCN(Cc2ccc3c(c2)OCO3)CC1,-61*,2,8,1,-12
COc1cccc(NC(=O)COC(=O)Cn2c(C)csc2=O)c1,9,3,-94*,nt,4
COC(=O)[C@H](CC(C)C)NS(=O)(=O)c1ccc(F)cc1Br,-23,nt,nt,nt,-3
CC(C)CC(=O)Nc1nnc(SCc2cc(=O)n3ccccc3n2)s1,nt,3,4,-2,5
O=C(NC(=S)Nc1ccccn1)c1ccc(-c2ccccc2)cc1,?,6,-32*,-9,-10
Fc1ccc(NC(=S)N2N=CCC2c2ccccc2)cc1 (centres undefined),40,77*,-2,-4,1
CCCSc1nnc(NC(=O)c2ccco2)s1,-13,3,2,3,-6
Cc1cc(=O)[nH]c(N=N/C(=N/Nc2ccc(O)cc2)c2ccccc2)n1,-101*,0,nt,-1,2
Cc1cccc(N2C(=O)c3cccc4c(N)ccc(c34)C2=O)c1,6,576*,15,6,7
CNC(=O)c1cc(OCC(F)(F)F)ccc1OCC(F)(F)F,21,-1,nt,-2,-2
O=C1NC(=S)S/C1=C/c1ccc(OC(=O)c2ccco2)cc1,-6,11,-30*,-7,4
O=C(CN1C(=O)NC2(CCCC2)C1=O)OCCOc1ccccc1,-4,1,4,0,4
COC(=O)c1nnn(CC(=O)NC(=O)Nc2cccc(C)c2C)c1C(=O)OC,23,50*!,-5,2,2
O=C(NCC1CCCO1)c1cccc(Oc2ccc([N+](=O)[O-])cc2)c1 (centres undefined),-4,11,-35*,-6,7
COc1ccc(Cl)cc1NC(=O)c1nn(-c2ccc(C)cc2)c(=O)n(C)c1=O,nt,0,2,-1,2
CCC(=O)c1ccc(OCC(O)CNC(C)c2ccccc2)cc1 (centres undefined),1,7,5,4,-6
O=C(Cn1c(-c2cccs2)cc2cc(Cl)ccc21)N1CCN(c2ccccc2F)CC1,nt,-1,-23,2,-3
O=C(CSc1c2c(nc3ccccc13)CCC2)Nc1ccc(F)cc1,nt,-1,1,0,-10
O=C(NCc1cccc(F)c1)c1ccc(CS(=O)c2ccccc2Cl)o1 (centres undefined),nt,7,-12,-5,-2
NC(=O)c1nsc(C(=O)N(c2ccc3c(c2)OCO3)C(C(=O)NCC2CCCO2)c2ccc(F)cc2)c1N (centres undefined),1,-1,-77*,-9,-2
Cc1ccccc1C1C(C#N)=C2N=C(N)c3c(sc4c3CCCCC4)N2C2=C1C(=O)CCC2 (centres undefined),-76*,2,-42*,-2,-7
O=C1CCCC2=C1C(c1ccncc1)Nc1ccccc1N2 (centres undefined),-16,0,6,-6,-4
Nc1c(Cl)cc(C2=NCCn3c2c2ccc([N+](=O)[O-])cc2[n+]3[O-])cc1Cl,-10,1,-33*,-10,-5
CN(C)c1nc(Cl)nc(NCCOc2ccccc2)n1,-6,81*,15,-8,-4
O=C(COCc1ccccc1)N[C@@H]1c2ccccc2CC[C@@H]1OCc1ccccc1,-10,nt,nt,nt,-21
SMILES,DRD3 antagonist,D1 ag,D1 antagonist,D1 PAM,D3 ag
CCC(=O)N1CCC1(C)C(=O)Nc1ccc(OC(F)F)cc1 (centres undefined),-16,nt,nt,nt,-2
Cc1ccc(-c2nc3cccnc3o2)cc1NC(=O)COc1ccc(C(C)(C)C)cc1,103,3,-7,13,79*
CCCc1ccc(C(=O)CN2C(=O)C(=O)N(C3CCCC3)C2=O)cc1,2,6,0,-2,0
Cc1oc(-c2ccc(C(=O)NCCc3ccc(Cl)cc3)cc2)nc1CSc1ccccc1,nt,32*,0,1,8
COC(=O)c1cc(NC(=O)c2cccc(Cl)c2)c(=O)oc1/C=C/Nc1cc(C)cc(C)c1,nt,102*,-34*,2,nt
CN(CC(=O)Nc1cccc(F)c1)C(=O)c1cccc(S(=O)(=O)N2CCN(c3ccccc3)CC2)c1,0,3,-5,-3,4
Cc1cccc(NC(=O)c2nc(S(C)(=O)=O)ncc2Cl)c1,nt,1,-3,-8,-26
O=[N+]([O-])c1ccc(N=Cc2sc3ccccc3c2O)cc1,7,32*,7,-7,-6
CC(C)N(c1ccccc1)c1ccc(NC(=S)NCCN(C)C)cc1,-73*,34*,8,-4,-13
CCOc1ccc(NC(=O)C2CCN(S(=O)(=O)c3c(C)noc3/C=C/c3c(C)cc(C)cc3C)CC2)cc1,nt,3,13,1,8
Cc1noc(NS(=O)(=O)c2ccc(NC(=O)Nc3ccc(Cl)c(Cl)c3)cc2)c1C,-77*,33*,-47*,-13,5
Cc1ccc(-c2nc(N)sc2-c2ccccc2)cc1C,13,1,-1,-8,4
CN1CCN(C(=S)c2ccc(Cl)cc2)CC1,-87*,1,3,5,0
Cc1ccc(-c2noc(CCC(=O)NCCN3CCN(Cc4ccccc4)CC3)n2)cc1,-26,13,-20,-7,-8
c1cc(CNC2C3CC4CC(C3)CC2C4)ccn1 (centres undefined),-57*,3,-3,-1,-16
CCC(Cn1nnc2ccccc2c1=O)NC(=O)Nc1ccc(C)cc1C (centres undefined),nt,0,26,3,3
Cc1cc(Cl)c(OCCCN2CCCCC2)c(Br)c1,-2,8,4,-6,-25
COc1cc(/C=N/n2c(-c3cc(C)[nH]n3)n[nH]c2=S)cc(OC)c1OC,-51*,4,3,-1,-8
CCN(CC)c1ccc2cc(-c3nnc(-c4ccncc4)o3)c(=O)oc2c1,36,199*,-18,-9,9
CN(c1ccc(C(=O)Nc2ccccc2C(=O)N2CCCC2)cc1)S(C)(=O)=O,0,1,-31*,-7,-12
